Experimental data from the supplement of paper PMC9402605.
± gives the standard deviation of the averaged measurements.

The molecules below were run on Caenorhabditis elegans N2 (assay: egg-laying rate relative to DMSO control (serotonin + nicotine background) (fraction of control); higher = more egg-laying). Details: background: 12.3 mM serotonin + 7.7 mM nicotine; 60 µM; 1 h.
Protocol: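 About 20 young-adult wild-type C. elegans (N2) per well in 96-well plates were exposed to 60 uM compound for 1 h at room temperature, either in M9 buffer (to find stimulators) or in 12.3 mM serotonin + 7.7 mM nicotine (NS, to find inhibitors). Eggs per worm per hour were counted by automated imaging and normalised to the mean of proximal DMSO control wells. Values average the primary screen and two retests of the worm-active (wactive) Egl modulators.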

Compound | egg-laying rate
CCOc1ccc(/C=C/[N+](=O)[O-])cc1 [wact-385] | 0.313 ± 0.11
